According to ChEMBL document CHEMBL2218924, “A broad activity screen in support of a chemogenomic map for kinase signalling research and drug discovery” (Biochem J, 2013):

These compounds were tested against Ribosomal protein S6 kinase alpha-1 (Homo sapiens) (UniProt Q15418). Settings: at 10 µM.
Sequence of Ribosomal protein S6 kinase alpha-1 (Homo sapiens) (Q15418 whole entry): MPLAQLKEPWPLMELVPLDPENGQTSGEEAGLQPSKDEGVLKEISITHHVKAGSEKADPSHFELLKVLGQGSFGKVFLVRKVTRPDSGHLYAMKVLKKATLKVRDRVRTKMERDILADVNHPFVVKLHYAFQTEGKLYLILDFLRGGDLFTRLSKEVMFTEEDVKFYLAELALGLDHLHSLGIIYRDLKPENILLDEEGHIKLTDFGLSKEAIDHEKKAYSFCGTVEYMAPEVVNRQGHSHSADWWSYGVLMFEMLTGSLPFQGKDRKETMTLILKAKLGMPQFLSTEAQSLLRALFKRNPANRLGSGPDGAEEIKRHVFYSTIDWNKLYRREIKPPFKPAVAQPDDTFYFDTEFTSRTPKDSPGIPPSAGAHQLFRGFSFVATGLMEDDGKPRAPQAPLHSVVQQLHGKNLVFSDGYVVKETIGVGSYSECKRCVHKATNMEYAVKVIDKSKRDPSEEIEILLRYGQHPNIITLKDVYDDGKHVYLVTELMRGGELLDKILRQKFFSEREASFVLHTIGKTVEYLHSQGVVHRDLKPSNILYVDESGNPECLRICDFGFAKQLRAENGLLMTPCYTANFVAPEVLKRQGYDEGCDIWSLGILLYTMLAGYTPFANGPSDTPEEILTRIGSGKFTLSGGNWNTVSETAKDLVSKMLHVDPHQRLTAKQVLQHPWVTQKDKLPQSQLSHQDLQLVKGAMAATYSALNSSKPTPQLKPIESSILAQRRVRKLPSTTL

Row | SMILES | residual activity [%]
1 | Nc1cccc(-c2cc3c(Oc4cccc(O)c4)ncnc3[nH]2)c1 | 68
2 | COc1cc2ncnc(Nc3ccc(NC(=O)c4ccccc4)cc3)c2cc1OC | 75
3 | Cn1nc2c3c(cccc31)C(=O)c1ccccc1-2 | 93
4 | N#Cc1cnc2cnc(NCc3cccnc3)cc2c1Nc1ccc(F)c(Cl)c1 | 1
5 | c1ccc2c(-c3ccncc3)c[nH]c2c1 | 67
6 | O=C(Nc1cccc(Nc2nccc(Nc3cccc(C(F)(F)F)c3)n2)c1)C1CC1 | 36
7 | CC(C)n1cnc2c(NCc3ccccc3)nc(NCCCO)nc21 | 82
8 | COc1cc2ncnc(Nc3ccc(Oc4ccccc4)cc3)c2cc1OC | 78
9 | O=C(O)c1ccc2c3c1cccc3c(=O)n1c3ccccc3nc21 | 79
10 | Cn1cnc2cc3c(Nc4cccc(Br)c4)ncnc3cc21 | 92
11 | O=C1Nc2ccc(Br)cc2/C1=C\c1cc2c([nH]1)CCCC2 | 81
12 | CC(=O)c1ccc(N2CCOCC2)cc1O | 110
13 | N#CCCc1ccc2c(c1)-c1[nH]c3ccc([N+](=O)[O-])cc3c1CC(=O)N2 | 24
14 | Cc1ccc(S(=O)(=O)/C=C/C#N)cc1 | 121
15 | O=C1NC(=O)c2cc(Nc3ccc(F)cc3)c(Nc3ccc(F)cc3)cc21 | 91
16 | C[C@@H](N)[C@H]1CC[C@H](C(=O)Nc2ccncc2)CC1 | 48
17 | CCN(CC)C(=O)c1ccc(Nc2nc(OCC3CCCCC3)c3nc[nH]c3n2)cc1 | 7
18 | Cn1cc(/C=C2\C(=O)Nc3ccc(S(N)(=O)=O)cc32)c2ccccc21 | 6
19 | O=C1Nc2ccccc2/C1=C1/Nc2ccccc2/C1=N\OCCC(O)CO (centres undefined) | 12
